Screens (PubChem)
NS1 inh = qHTS Assay for Inhibitors of Influenza NS1 Protein Function. Potency, µM (doses to about 46.1 µM), without a hit: at the highest dose activity, positive = more growth. 270,000 compounds, 0.4% hits; calls by dose curve; further: actives are rising curves; nearly all actives have a fitted effect of over 50% in size
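OD600 was taken as the measure of yeast growth restored by compound in an NS1-expressing S. cerevisiae strain. Cells had been washed out of glucose medium and diluted 1:100 into galactose -URA medium, pH 6.0.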
AmpC inh detg = qHTS Inhibitors of AmpC Beta-Lactamase (assay with detergent); 370,000 compounds, 0.041% hits; AmpC hydrolysis of nitrocefin, absorbance 480 nm, 0.01% Triton; Potency, µM (titrated, usually from 114 µM), for inactives: at the highest dose activity change, negative = inhibition, hits mostly inhibitors;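 further: 0% = no-compound wells and -100% = no-enzyme wells; nearly all actives have a fitted effect of over 25% in size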
Target sequence (P00811 whole entry, looked up): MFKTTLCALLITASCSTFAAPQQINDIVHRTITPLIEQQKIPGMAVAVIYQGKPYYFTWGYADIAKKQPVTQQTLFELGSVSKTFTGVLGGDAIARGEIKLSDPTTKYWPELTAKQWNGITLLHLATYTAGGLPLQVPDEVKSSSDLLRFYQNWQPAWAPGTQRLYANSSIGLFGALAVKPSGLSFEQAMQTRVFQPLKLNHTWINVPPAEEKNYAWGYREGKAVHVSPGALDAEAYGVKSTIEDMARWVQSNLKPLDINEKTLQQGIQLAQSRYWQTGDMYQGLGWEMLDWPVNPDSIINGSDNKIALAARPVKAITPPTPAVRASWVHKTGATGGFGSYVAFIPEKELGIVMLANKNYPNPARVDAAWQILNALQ
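20 mM phosphate pH 7.0 + 0.01% (detergent screen) or 0.0001% Triton X-100; 5.3 nM AmpC reagent; cpd preinc 15 min RT; nitrocefin (800 uM stock) to start; A480 q20 s × 4 min; Activity was normalised to no-enzyme and no-compound control wells.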
AmpC inh no detg = qHTS Inhibitors of AmpC Beta-Lactamase (assay without detergent); Potency, µM (doses to about 57.1 µM), for the others: top-dose activity change, negative = inhibition, hits mostly inhibitors; AmpC nitrocefin hydrolysis, absorbance 480 nm, 0.0001% Triton; 330,000 compounds, 0.52% hits;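 further: plate controls were no compound for no effect and no enzyme for full effect; nearly all actives have a fitted effect of over 20% in size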
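AmpC (5.3 nM in the dispensed reagent) in 20 mM phosphate pH 7.0 with 0.01% (detergent screen) or 0.0001% Triton X-100 was preincubated with compounds for 15 min at room temperature. Nitrocefin was then added from an 800 uM solution, and hydrolysis was followed at 480 nm.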
AMA1-RON2 inh = qHTS for Inhibitors of AMA1-RON; Towards Development of Antimalarial Drug Lead: Primary Screen; AlphaScreen AMA1-biotinylated RON2 peptide binding; Potency, µM (series often up to 58.2 µM), without a hit: top-dose activity change, negative = inhibition, actives largely listed as inhibitors; 360,000 compounds, 0.2% hits; AID 720542, 2013;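 further: 0% = vehicle wells and -100% = peptide control; nearly all actives have a fitted effect of over 45% in size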
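AMA1 (3D7) with his tag at 25 nM final met compounds first, then biotinylated RON2 peptide at 25 nM; detection used donor plus acceptor beads, 10 µg/mL apiece, read by AlphaScreen after 30 min at room temperature.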
* hit, by the source's call; ? = inconclusive; / = not tested or not shown; [ ] = another dose, or the depositor's remark. Most compounds without a hit are left out; they make up all but 0.86% or so of the library. Unless noted, the call rests on the fitted dose curve; in most records, active means well fitted curve in the direction sought with a large enough effect; inconclusive means small, poorly fitted or top-dose-only effect, or another doubt; inactive means no such curve, though single readings can be large; an effect the other way counts as inactive or inconclusive. Potency means the concentration at half of the fitted maximal effect.

SMILES	NS1 inh	AmpC inh detg	AmpC inh no detg	AMA1-RON2 inh
COc1ccccc1Nc1ccc(NC(=O)c2cccc([N+](=O)[O-])c2C)cc1	15%	1%	3.2µM*	-28%
O=C(CNC(=S)NC(=O)c1cccc([N+](=O)[O-])c1)c1ccccc1	12%	-8%	13µM*	99%
COc1cc(O)c(C(CC(=O)N2CCOCC2)c2cc(OC)c(OC)c(OC)c2)c(OC)c1 (stereo not given)	-1%	2%	13%	-3%
COC(=O)c1ccccc1N=Cc1c(O)[nH]c(=O)[nH]c1=O	10%	7%	-2%	0%
O=C(O)/C=C/c1ccc([N+](=O)[O-])o1	/	-2%	-14%	-6%
CC(=O)c1ccc(NC(=O)CSc2ccsc2[N+](=O)[O-])cc1	/	-19%	4.5µM*	-11%
CCO[C@H]1OC(C(=O)N2CCOCC2)=C[C@@H](C2CC2)[C@@H]1CCCO	2%	4%	-11%	22%
COc1cc2ccccc2cc1C(=O)OCC(=O)N(CC(C)C)c1c(N)n(Cc2ccccc2)c(=O)[nH]c1=O	/	0%	-2%	15%
COC(=O)c1ccc2c(=O)n(CC3CCCO3)c(SCC(=O)Nc3ccc(OC)cc3OC)nc2c1 (stereo not given)	5%	-8%	-13%	6%
CCC(=O)Nc1sc2c(c1C#N)CCC2	/	-10%	-17%	-4%
Cc1ccccc1OCCCN1C(=O)C(=O)c2cccc(C)c21	-119%	?	?	16µM*
CCOc1ccc(CCNC(=O)c2oc(=O)c3ccccc3c2-c2ccc(C)cc2)cc1OCC	/	2%	/	/
CNC(=O)COc1ccc(S(=O)(=O)Nc2ccc(OC)cc2)cc1	-2%	3%	-9%	4%
CN(C)c1ccc(/C=c2\sc3nc(-c4ccccc4)nn3c2=O)cc1	5%	-2%	-14%	/
O=C(CNc1ccccc1)N/N=C/c1cc([N+](=O)[O-])ccc1N1CCCC1	6%	0%	7.9µM*	-2%
CCOC(=O)C1CCCN(C2=C(NS(=O)(=O)c3ccc(Br)cc3)C(=O)c3ccccc3C2=O)C1 (stereo not given)	15%	5%	-35%	13µM*
O=C1/C(=C/C=C/c2ccccc2)Oc2c1ccc(O)c2CN1CCN(CCO)CC1	19%	1%	89%	-4%
CC(NC(=O)c1ccnn1C)C1CCCO1 (stereo not given)	0%	0%	-10%	-9%
SC(COCc1ccccc1)CN1CCN(Cc2ccc3c(c2)OCO3)CC1 (stereo not given)	14%	-4%	30%	25µM*
Cc1ccc(NN=C2c3ccccc3-c3ccccc32)cc1	-3%	?	11µM*	-10%
CCn1c(SCC(=O)N2CCOCC2)nnc1C(C)NC(=O)c1ccccc1 (stereo not given)	-7%	-3%	-20%	-4%
CCOc1ccc(/C=N/NC(=O)c2c(C)n(C)c3ccc(OC)cc23)cc1	24%	-3%	32µM*	-5%
COc1ccccc1/C=C/C=N\N1CCN(Cc2ccccc2Cl)CC1	-3%	-2%	-8%	20µM*
Cc1cccc(NS(=O)(=O)c2ccc3[nH]c(=O)ccc3c2)c1C	/	-8%	/	/
CSCCC(NS(=O)(=O)c1cccc(C(F)(F)F)c1)C(=O)Nc1ccccc1N1CCCC1 (stereo not given)	/	-5%	4%	9%
SMILES	NS1 inh	AmpC inh detg	AmpC inh no detg	AMA1-RON2 inh
Nc1c2c(nc3sc4c(c13)CCCC4)CCCCC2	-6%	-1%	4µM*	-5%
O=C1CC(CC(=O)N/N=C/c2ccccc2[N+](=O)[O-])=NN1	6.3µM*	?	-21%	46%
Cc1ccc(S(=O)(=O)N(C)C)cc1NC(=O)CCc1c[nH]c2ccccc12	/	1%	-34%	3%
Cc1ccc(C(=O)C[n+]2cccc3ccccc32)cc1	6%	0%	0.16µM*	-5%
O=C(Cc1ccccc1[N+](=O)[O-])OCC(=O)c1c[nH]c2ccccc12	/	-20%	10µM*	-6%
c1nc(N2CCCCCC2)c2[nH]cnc2n1	-105%	?	/	6%
Cc1ccc(C(=O)c2cnc3cc4c(cc3c2S(=O)(=O)c2ccccc2)OCCO4)cc1	?	-4%	-11%	-9%[11.6 µM]
Cc1cc(C(=O)O)ccc1-c1ccc(/C=C2\SC(=O)N(CC(=O)Nc3ccc4c(c3)OCO4)C2=O)o1	8%	-13%	-46%	/
CCCC1=C/C(=C/c2ccc(-c3ccccc3OC)o2)C(=O)O1	-4%	?	32µM*	-16%
COc1cc(OC)c2c(-c3ccccc3)cc(=O)oc2c1C(CCN1CCCCC1)c1ccc(N(C)C)cc1 (stereo not given)	-43%	3%	199%	25µM*
NC(=O)c1cc2c3ccccc3ccn2c1-c1ccccc1	-44%	-2%	-45%	15%
COc1cccc(/C=N/NC(=O)c2ccccc2)c1OS(=O)(=O)c1ccccc1	7%	-7%	32µM*	-17%
O=C(CCCN1C(=O)/C(=C/c2ccccc2Cl)SC1=S)NNC(=O)c1ccc(Cl)cc1	3%	-9%	-19%	37%
CC(C)(C)NS(=O)(=O)c1ccc(Oc2ncc(C(F)(F)F)cc2Cl)cc1	-23%	-5%	5µM*	-2%
COC(=O)c1ccccc1NC(=O)Cn1nc(C)c2nn(-c3ccc(Cl)cc3)c(C)c2c1=O	/	5%	/	/
CC1(C)S[C@@H]2[C@H](NC(=O)[C@H](N)c3ccccc3)C(=O)N2[C@H]1C(=O)OC1OC(=O)c2ccccc21 (stereo not given in full)	/	63µM*	0.22µM*	105%
O=C(Nc1nnc(C2CC2)s1)C1Cc2ccccc2CN1C(=O)c1ccco1 (stereo not given)	/	-1%	-31%[11.4 µM]	2%
COc1ccc(C(=O)Nc2nc3c(s2)Cc2c(Br)ccc(OC)c2-3)cc1OC	/	2%	/	/
CSc1nc(N(CCO)CCO)c2sc3nc(-c4ccco4)c4c(c3c2n1)CCC4	?	2%	153%	11µM*
N#CC1=C(S)N(c2ccccc2)C(c2ccc(-c3cc(Cl)ccc3Cl)o2)NC1=O (stereo not given)	17%	-15%	-54%	19%
COc1ccc(-n2nc(C(=O)NCC(=O)NCc3ccc(F)cc3)c3ccccc3c2=O)cc1	-6%	-9%	1%	-18%
Cc1ccc(C(=O)CC(=O)COc2ccc(Cl)cc2C)cc1	-1%	?	2.2µM*	97%
COCCN1C=C(C(=O)OC)C(c2ccc3c(c2)OCO3)C(C(=O)OC)=C1	0%	-16%	28%	6%
Cc1ccc(S(=O)(=O)c2cc3ccccc3oc2=Nc2ccc3c(c2)OCO3)cc1	-4%	5%	-13%	21%
N#Cc1nc(-c2ccc(F)cc2)oc1NCc1cccc2c1OCO2	-2%	-10%	-19%	0%
COc1ccc(-c2nc(C#N)c(N3CCCCCC3)o2)cc1	-59%	9%	7.1µM*	-5%
COc1cc(/C=N/N(C)c2ccccc2)ccc1O	-16%	3%	-15%	-20%
